Calls of active or inactive are those of the source. The rule behind the calls is not given here.

The results in this text go back to PubChem BioAssay.

The subject of this assay is Aerobactin synthetase IucA (Klebsiella pneumoniae hvKP1). The experiment in a line: Biochemical IucA enzyme inhibition primary screen of the Spectrum library (AID 1346200).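 Note: 100% = wells without compound and 0% = wells lacking enzyme.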 As to conditions: malachite green pyrophosphate, A620, at 8 µM, hits give low values.
On to `O=C(O)C1CC(C2CCCCN2)CN2CCCCC12` (stereo unspecified), for which the activity remaining is 115% (inactive).
Consider `NC(=O)N1c2ccccc2CC(=O)c2ccccc21`, for which the activity remaining was 123% (inactive).
To `COc1ccccc1OCCNCC(O)COc1cccc2[nH]c3ccccc3c12` (stereo unspecified) belongs 120% (inactive); to `COc1cc(OC)c2c(=O)c(O)c(-c3ccc(OC)c(OC)c3)oc2c1`, 107% (inactive).
On to `COC(=O)CC1C(C)(C)C(OC(C)=O)[C@@H]2[C@@H](OC(C)=O)[C@]34O[C@@]2(O)[C@]1(C)C3CC[C@]1(C)C4=CC(=O)O[C@H]1c1ccoc1` (stereo partly specified), for which the activity remaining is 124% (inactive).
To `CC(=O)O[C@H]1CCC2(C)C3=C(CCC2C1(C)C)[C@@]1(C)CC[C@@H](C(C)CCC=C(C)C)[C@]1(C)CC3` (stereo partly specified) belongs 109% (inactive); to `NS(=O)(=O)c1cc2c(cc1Cl)NC(CSCc1ccccc1)=NS2(=O)=O`, 113% (inactive).
For `O=c1cc(-c2ccc(O)c(O)c2)oc2ccccc12`, the activity remaining is 88.4% (inactive).
Next, `COc1ccc(CC(=O)c2ccc(O)cc2O)cc1`: 111% (inactive); `COc1cccc2c1C(=O)c1c(O)c3c(c(O)c1C2=O)C[C@@](O)(C(=O)CO)C[C@@H]3OC1C[C@H](N)[C@H](O)[C@H](C)O1` (stereo partly specified): 87.4% (inactive).
To `O=C1CC[C@]23/C=C/C(=O)NCCCCNCCCNC(=O)/C=C/c4ccc(c2c4)O[C@@H]3C1` belongs 117% (inactive); to `CC1(C)C=CC(=O)[C@@]2(C)C1CC(=O)[C@]1(C)C2CC[C@@]2(C)[C@H](c3ccoc3)OC(=O)C3OC321` (stereo partly specified), 123% (inactive); to `CCCCN(CCCC)CCCOC(=O)c1ccc(N)cc1`, 90% (inactive).
`O=C(Cc1cccs1)NC1C(=O)N2C(C(=O)[O-])=C(C[n+]3ccccc3)CSC12` (stereo unspecified): the activity remaining was 109% (inactive).
To `COc1cc2c(cc1OC)-c1c(oc3cc(O)cc(O)c3c1=O)CO2` belongs 90.7% (inactive); to `O=c1c(O)c(-c2ccc(O)cc2)oc2ccccc12`, 104% (inactive).
Next, `Cc1cccc2c3c(ccc12)C1=C(C(=O)C3=O)C(C)CO1` (stereo unspecified): 114% (inactive).
To `C=CC(C1=CC(=O)C(OC)=CC1=O)c1ccc(OC)cc1` (stereo unspecified) belongs 109% (inactive).
With `NC[C@H]1O[C@H](O[C@H]2[C@H](O)[C@@H](O[C@H]3O[C@H](CO)[C@@H](O)[C@H](N)[C@H]3O)[C@H](N)C[C@@H]2N)[C@H](N)C[C@@H]1O`, the activity remaining is 97% (inactive).
To `COc1cc2c(cc1O)[C@@H](Cc1ccc(O)cc1)[N+](C)(C)CC2` belongs 75.4% (inactive); to `C[C@H]1[C@H](C)CC[C@]2(C(=O)O)CC[C@]3(C)C(=CCC4[C@@]5(C)C[C@@H](O)[C@H](O)[C@@](C)(CO)C5CC[C@]43C)[C@H]12` (stereo partly specified), 102% (inactive); to `CC(C)/C(O)=C1/C(=O)O[C@@H](c2ccoc2)[C@]2(C)C(O)[C@@H](O)[C@@]34OC5(C)OC67CC(C)(C(O)[C@]6(O)[C@@H](O)[C@]3(O5)C12)[C@H](CC(=O)O)[C@]74C` (stereo partly specified), 92.7% (inactive).
Next, `Cc1cc2cc3c(C)cc(=O)oc3c(C)c2o1`: 117% (inactive); `COc1cc(NC(C)CCCN)c2ncccc2c1` (stereo unspecified): 123% (inactive); `CN(C)CCOC(c1ccc(Cl)cc1)c1ccccn1` (stereo unspecified): 115% (inactive).
As for `CCC[C@@H]1C[C@@H](C(=O)N[C@@H](C2O[C@H](SC)[C@H](O)[C@@H](O)[C@H]2O)[C@H](C)Cl)N(C)C1` (stereo partly specified), the activity remaining was 77.4% (inactive).
Next, `C[C@]12C=CC(=O)C=C1CCC1C2[C@@H](O)C[C@@]2(C)C1CC[C@]2(O)C(=O)COC(=O)CCC(=O)O` (stereo partly specified): 111% (inactive); `NC(Cn1ccc(=O)c(O)c1)C(=O)O` (stereo unspecified): 118% (inactive); `CO[C@@]1(NC(=O)CSCC#N)C(=O)N2C(C(=O)O)=C(CSc3nnnn3C)CSC21` (stereo partly specified): 98.6% (inactive).
To `COc1ccc(-c2cc(=O)c3c(OC)c(OC)c(OC)c(OC)c3o2)cc1` belongs 121% (inactive); to `CC(=O)OCC(=O)[C@@]1(O)CCC2C3CCC4=CC(=O)CC[C@]4(C)C3C(=O)C[C@@]21C` (stereo partly specified), 120% (inactive).
Next, `CC1=C(C(=O)O)N2C(=O)[C@@H](NC(=O)C(N)c3ccc(O)cc3)[C@H]2SC1` (stereo partly specified): 103% (inactive); `C[C@]12CCC3c4ccc(OS(=O)(=O)O)cc4CCC3C1CCC2=O` (stereo partly specified): 122% (inactive); `Oc1c(Cl)cc(Cl)cc1Sc1cc(Cl)cc(Cl)c1O`: 118% (inactive).
Regarding `CC(=O)/C=C\[C@@H]1[C@@]2(C)CCCC(C)(C)C2CC[C@@]1(C)O` (stereo partly specified), the activity remaining is 95.5% (inactive).
On to `CC(=O)C1CC[C@H]2C3CC[C@H]4C[C@H](O)CC[C@]4(C)C3CC[C@]12C` (stereo partly specified), for which the activity remaining was 93.6% (inactive).
